Results with a measured potency or affinity are listed apart. Active and inactive are the calls of the source.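 The calls were made as follows: active = compounds lowering cell ATP signal with a fitted half-effect dose at most twice the top valid dose; inconclusive = flat curve with 30 to 70% signal loss, or bad fit; inactive = wrong direction, flat within 30%, or weaker than limit.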
Test: viability loss in HEK293 kidney cells – cell-based, cherry-picks, set 5, cytotoxicity control, dose response (AID 1053117);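 also: more negative means greater loss of ATP signal and more cytotoxicity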
Conditions: HEK293T viability, CellTiter-Glo ATP luminescence, 72 h; series mostly up to 26 µM

Compound | outcome
CCN(Cc1ccncc1)C(=O)c1ccc2c(c1)S(=O)(=O)c1ccccc1C2=O | inactive
Nc1nc(-c2cc3c(cc2Cl)OCCO3)cs1 | inactive
O=C(CC1Nc2ccccc2NC1=O)Nc1ccc2c(c1)OCO2 (centres undefined) | inactive
O=C(Nc1nc(-c2ccncc2)cs1)C1COc2ccccc2O1 (centres undefined) | inactive
C[C@H](CO)N1C[C@H](C)[C@H](CN(C)C(=O)Nc2cccc3ccccc23)Oc2c(NC(=O)Nc3ccc(C(F)(F)F)cc3)cccc2C1=O | inactive
C[C@H](CO)N1C[C@H](C)[C@H](CN(C)Cc2ccccc2)Oc2ncc(-c3ccccc3)cc2C1=O | inactive
CC(NC(=O)CSc1ccc(S(=O)(=O)N2CCOCC2)cn1)c1ccc(Cl)cc1Cl (centres undefined) | inactive
COc1ccc(C)cc1N(CC(=O)Nc1cccc(N(C)S(C)(=O)=O)c1)S(C)(=O)=O | inactive
N#C[C@H]1[C@@H](c2ccccc2C2=CCCCC2)[C@H](CO)N1S(=O)(=O)c1ccccc1 | inactive
CCCCNC(=O)Nc1nc2ccc(CC)cc2s1 | inactive
N#C[C@@H]1[C@@H](c2ccccc2C2=CCCCC2)[C@@H](CO)N1S(=O)(=O)c1ccccc1 | inactive
N#C[C@@H]1[C@H](c2ccccc2C2=CCCCC2)[C@@H](CO)N1S(=O)(=O)c1ccccc1 | inactive
COC(=O)C[C@@H]1CC[C@H]2[C@H](COc3ccc(NC(=O)Cc4cccs4)cc3C(=O)N2C)O1 | inactive
COC(=O)C[C@@H]1CC[C@H]2[C@@H](COc3ccc(NC(=O)Cc4cccs4)cc3C(=O)N2C)O1 | inactive
CN1c2ccc(-c3ccccc3)cc2[C@@H]2[C@@H](CCN2C(=O)CN2CCOCC2)[C@@H]1CO | inactive
CN(C)C(=O)c1ccc(-c2ccc3c(c2)[C@H]2[C@H](CCN2C(=O)c2ccc(F)cc2)[C@H](CO)N3C)cc1 | inactive
COCC(C)n1c(SCc2nc(N)nc(Nc3ccccc3C)n2)nc2ccccc2c1=O (centres undefined) | inactive
Cn1cc([N+](=O)[O-])c(C(=O)Nc2cc(Oc3ccccc3)cc([N+](=O)[O-])c2)n1 | inactive
COCC(=O)Nc1ccc2c(c1)C(=O)N(C)[C@H]1CC[C@H](CC(=O)NCc3ccccc3Cl)O[C@H]1CO2 | inactive

Reference: PubChem BioAssay AID1053117 (Broad Institute, 2014)
